Potency and activity change, negative = inhibition data for 56 molecules are collected here from PubChem BioAssay AID662 (National Center for Advancing Translational Sciences (NCATS), 2007).

Molecules are shown by their SMILES. About 1,800 (2.5%) of roughly 71,000 compounds were called active. Entries that show only a call come without a potency. Roughly 26% stayed inconclusive and do not appear here. The sample holds actives, similar compounds and a random draw of the others, so the mix is not that of the screen. Values without a mark were called inactive. The call rests on the fitted dose curve; in most records, active means well fitted activation curve with a large enough effect in the signal ratio, with a control signal flat (not every such curve was filed as active); inconclusive means small, poorly fitted or top-dose-only effect, or effect the other way, or a change in a side signal; inactive means flat fitted curve, though single readings scatter; the % refers to the signal ratio.
Potency means the concentration at half of the fitted maximal effect.

This test in a line: Cell signaling CRE-BLA (Fsk stim). The settings on record: CHO CRE-bla reporter (cAMP response element driving beta-lactamase), forskolin EC10, beta-lactamase ratio; series mostly up to 38.2 µM. The source says: NIH Molecular Libraries Screening Centers Network [MLSCN]
NIH Chemical Genomics Center [NCGC]
Assay Provider: Marshall W. Nirenberg, U.S. National heart lung & blood institute
Memories persist for different lengths of time, from seconds or minutes to a lifetime. There are two kinds of memory: short-term memory (STM) and long-term memory (LTM). STM lasts for minutes to hours, which maybe mediated by modifications of molecules involved in synaptic functions. LTM lasts for days or longer, and may be due to the formation of new synapses or restructuring of existing synapses. LTM, but not STM, requires gene transcription and synthesis of proteins. CREB (cyclic-AMP Responsive Element Binding Protein) is one of the candidates plays an important role for enhancement of some types of LTM. CREB, a family of transcription factors, regulates the transcription of genes containing cAMP Responsive Elements (CRE). CRE is a nucleotide sequence often found in the promoter regions of genes that are binding sites for CREB.
Using a beta-lactamase reporter-gene under control of cAMP responsive element, a cell-based assay [CellSensor(TM) CRE-bla CHO developed by Invitrogen Corp.] was used to measure forskolin-induced signaling. Library compounds were measured for their ability to modulate positively or negatively the action of EC10 NKH 477, a water soluble forskolin, on reporter gene activity. Compounds were screened in a titration series in 1536-well format. Positive and negative modulators were identified based on the AC50 values derived from the screening data.
NCGC Assay Protocol Summary
2000 cells/5uL in Opti-MEM medium containing 0.5% dialyzed FBS, 0.1 mM NEAA, 1 mM sodium pyruvate and 10 mM HEPES was dispensed into 1536-well plates and cells were cultured at 37 degrees Celsius overnight. […] And then the plates were incubated at 37 degrees Celsius for 3 hours. 1 uL of CCF4-dye mixture was added to each well. After incubated at room temperature for 2 hours the plates were measured on an EnVision plate reader at Excitation 405nm, Emission1=460nm and Emission 2=530nm. The %Activity was determined from the ratio of 460nm/530nm.
Keywords: NIH Roadmap, MLSCN, MLSMR, qHTS, NCGC, CRE, beta-lactamase reporter-gene assay.
With `COC(=O)C1(Cc2ccccc2)C=C2C(=C(C)C(=O)C2C)CN1` (stereo unspecified), the Potency result is “inactive”.

As to `COC(=O)c1c(NC(=O)CSc2nncs2)sc2c1CCCCC2`, the Potency was 6.31 µM (active). `Cc1occc1C(=O)N1CCCc2ccccc21`: the Potency entry was “inactive”. Still for that read-out and setting: to `COC(=O)Cn1cc(C(=O)c2cccs2)c2ccccc21` belongs “inactive”; to `COc1cccc(Cn2c(=O)c(-c3ccccc3)nc3cnc(OC)nc32)c1`, 10 µM (active); to `CCCCCCN(C(=O)CCCCCN1C(=O)NC(c2ccc(C(F)(F)F)cc2)C(C(=O)OCc2ccccc2)=C1C)C(C(=O)NCCCC)c1ccc(OCC(=O)OC)c(C(=O)OC)c1` (stereo unspecified), “inactive”. Consider `C=CCn1c2ccccc2c2nnc(SC(CC)C(=O)Nc3nc(C)c(C(=O)OCC)s3)nc21` (stereo unspecified), for which the Potency is 1.26 µM (active). On the same count and under the same terms, then `Nc1nc(SCCOc2ccccc2)n[nH]1`, with “inactive”; and `COCCn1c(=O)c(CCc2ccccc2)nc2cncnc21`, with “inactive”; and `CNC(=O)C1(C)C=CC2(CCCCC2)N1C(C)=O` (stereo unspecified), with “inactive”. The same measure, in the same setting: to `O=C(NCc1ccco1)c1nc(-c2ccccc2)n(-c2ccccc2)n1` belongs “inactive”. Take `O=C(CC1CCCCC1)Nc1c2c(nn1-c1ccc(F)cc1)CS(=O)(=O)C2`: the Potency entry is “inactive”. On the same count and under the same terms, to `CC(C)C[C@@H](CC(=O)N[C@@H](CCC(=O)O)CC(=O)O)NC(=O)[C@@H]1CCCC[C@H]1NC(=O)C[C@@H](NC(=O)C[C@H](Cc1c[nH]c2ccccc12)NC(=O)[C@@H]1CCCC[C@H]1N)C(C)C` belongs “inactive”; to `N[C@@H](C(=O)O)c1ccc(P(=O)(O)O)cc1`, “inactive”; to `CCNC(=S)NCC`, “inactive”. For the molecule `COc1cc(OC)c(NC(=O)c2ccc(Br)o2)cc1Cl`, the activity change, negative = inhibition is 19.3% [at 7.6 µM]. On to `O=C(CCN1C(=O)c2ccccc2C1=O)Nc1ccncc1`, for which the Potency result is “inactive”.

For the molecule `CCOC(=O)c1cc2ccccc2nc1C`, the Potency entry is “inactive”. Same read-out and setting: to `Cc1ccc(N2C(=O)CC(NCc3ccc4c(c3)OCO4)C2=O)cc1Cl` (stereo unspecified) belongs “inactive”; to `O=C1c2cccnc2C(=O)N1Cc1cccs1`, “inactive”; to `c1ccc(Oc2ccccc2)cc1`, “inactive”. On the same count and under the same terms, to `CCCCCCCCCCCC(=O)O` belongs “inactive”; to `Cc1cc(/C=N/n2cnnc2)c(C)n1-c1ccc2ncccc2c1`, 0.0631 µM (active); to `CC(C)OC(=O)CN1C(=O)c2ccccc2C1=O`, “inactive”. Still for that read-out and setting: to `CC(Cc1ccccc1)C(=O)N(C)Cc1ccccc1` (stereo unspecified) belongs “inactive”; to `Cc1ccc2c(NC(=O)C3CC3)cccc2n1`, “inactive”.

Consider `CC(=O)N1[C@H](C)C=C[C@]1(Cc1ccccc1)C(=O)NCc1ccccn1`, for which the Potency entry is “inactive”.

Take `Oc1c(C(c2cccs2)N2CCN(c3ccc(F)cc3)CC2)sc2ncnn12` (stereo unspecified): the Potency entry was “inactive”.

Consider `O=C(OCc1nnc(-c2ccccc2)o1)c1ccc2c(c1)C(=O)N(CCc1ccccc1)C2=O`, for which the Potency result is “inactive”. Still for that read-out and setting: to `C/C=C/C=C/C(=O)O` belongs “inactive”; to `CC(=O)NC(C)(C)C1CC=C(C)/C(=N\O)C1` (stereo unspecified), “inactive”. For the molecule `NC(=O)C1CC=CCC1C(=O)OCC(Cl)=C(Cl)Cl` (stereo unspecified), the Potency entry was “inactive”. `O=c1c2[nH]c3ccc(Cl)cc3c2ncn1Cc1ccccn1`: the Potency is 3.98 µM (active). On to `COc1ccc(-n2nnc3c(=O)n(CC(=O)N4CCC(Cc5ccccc5)CC4)cnc32)cc1`, for which the Potency entry was “inactive”.

For the molecule `Cc1cc(NC(=O)CCC2COc3ccccc3O2)no1` (stereo unspecified), the Potency result is “inactive”.

Turning to `CCOC(=O)c1c(-n2cnnn2)sc(C)c1C`, the Potency entry was “inactive”. On to `CCOC(=O)N1CCN(C(=O)c2cc3c(-c4ccc(Cl)cc4)nn(C)c3s2)CC1`, for which the Potency result was “inactive”. Consider `NS(=O)(=O)c1ccc(NS(=O)(=O)/C=C/c2ccccc2)cc1`, for which the Potency result was “inactive”.

In the case of `CCNc1nc(NCC)nc(N(C)n2cnnc2)n1`, the Potency result is “inactive”.

As to `CCNc1nc(SCCOc2ccccc2)nc(N(C)C)n1`, the Potency was 3.98 µM (active). Same read-out and setting: then `CCOC(=O)c1sc(NC(=O)CCN2CCOCC2)c(C(=O)OCC)c1C`, with “inactive”; and `Cc1ccc(C(=O)OCC(=O)NCc2ccc3c(c2)OCO3)s1`, with “inactive”.

Take `COc1ccccc1CCn1c(=O)c(-c2cn(C)c3ccccc23)nc2cncnc21`: the Potency was 0.398 µM (active). On the same count and under the same terms, to `CCNc1ncc2ncc(=O)n(Cc3cccc(OC)c3)c2n1` belongs “inactive”.

Turning to `CCc1ccc(N(CC)c2ncnc3nc[nH]c23)cc1`, the Potency entry was “inactive”. As for `CCOC(=O)c1c(NC(=O)c2cccs2)sc(C)c1C`, the Potency was 2.51 µM (active). Take `CCCc1cc(=O)[nH]c(SCC(=O)OCc2ccccc2)n1`: the Potency result is “inactive”.

Consider `CCCCC(CC)CN` (stereo unspecified), for which the Potency entry is “inactive”. On the same count and under the same terms, to `O=C(O)Cc1ccc(NC(=O)c2cccs2)cc1` belongs “inactive”; to `C=CCn1c(C(C)NC(=O)CC)nc2ccccc21` (stereo unspecified), “inactive”; to `C=CCNC(=O)C1CC=CCC1C(=O)O` (stereo unspecified), “inactive”. Same read-out and setting: then `CC(=O)c1ccc(Oc2cc(C)nc(-n3nc(C)cc3C)n2)cc1`, with 7.94 µM (active); and `COCCNc1nc(-n2nc(C)cc2C)nc2sc3c(c12)CCCC3`, with 12.6 µM (active).

With `O=C(C(Cc1ccccc1)n1cccc1)N1CCN(C2CCCCC2)CC1` (stereo unspecified), the Potency result is “inactive”. Regarding `CCCC(C(=O)N1CCOCC1)N1C(=O)C2C3C=CC(C3)C2C1=O` (stereo unspecified), the Potency result was “inactive”.

With `Cc1ccc(NC(=O)CSc2nnc(-c3cnccn3)n2Cc2ccco2)cc1C`, the Potency result was “inactive”.
